# Only some compounds are listed: those with a hit (about 12% of all), similar ones and a draw of the others.
# BAZ2B block: qHTS Assay for Inhibitors of BAZ2B. Bromodomain adjacent to zinc finger domain protein 2B (Homo sapiens), Q9UIF8. AlphaScreen BAZ2B-H3K14Ac peptide displacement. Potency, µM (series often up to 114 µM), without a hit: at the top dose activity change, negative = inhibition, most hits filed as inhibitors. hit rate 4.4% among 360,000; further: on the % scale 0 is the no-effect control and ±100 the full control effect; nearly all actives have a fitted effect of over 60% in size
#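 Multi-concentration screen (max 110 uM) measuring displacement of acetylated histone H3 peptide from BAZ2B by AlphaScreen, using 50 nM protein, 50 nM peptide and 10 ug/mL streptavidin donor plus Ni-chelate acceptor beads.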
# HP1b binding inh: HTS for Inhibitors of HP1-beta Chromodomain Interactions with Methylated Histone Tails; Potency, µM (highest dose often 114 µM), without a hit: top-dose activity change, negative = inhibition, actives largely listed as inhibitors; AlphaScreen HP1-beta / biotin-H3K9me3 peptide binding; Chromobox protein homolog 1 (Homo sapiens), P83916; hit rate 0.56% among 390,000; further: nearly all actives have a fitted effect of over 70% in size
#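 AlphaScreen: HP1-beta (50 nM) preformed 30 min with biotin-H3(1-18)K9me3 peptide (50 nM) in PBS pH 7.4, 0.01% Tween-20. Compound added for 30 min at RT, then streptavidin donor/nickel chelate acceptor beads (10 ug/mL) for 30 min.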
# G9a block: qHTS Assay for Inhibitors of Histone Lysine Methyltransferase G9a; G9a H3K9 monomethylation, AlphaScreen, 2 h; Potency, µM (doses to about 102 µM), for the others: at the highest dose activity, negative = inhibition, most hits filed as inhibitors; hit rate 8.8% among 350,000; AID 504332, 2011; further: on the % scale 0 is the no-effect control and ±100 the full control effect; nearly all actives have a fitted effect of over 75% in size
#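 Methyltransferase reactions run at room temperature for 2 h (20 nM enzyme, 500 nM biotin-H3K9 peptide, 20 uM SAM) after a 15 min compound preincubation; product detected by AlphaScreen beads and anti-H3K9me1 antibody.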
# JMJD2A Tudor inh: qHTS Assay for Inhibitors of JMJD2A-Tudor Domain; AlphaScreen JMJD2A-Tudor / H3K4me3 peptide binding; AID 504339, 2011; hit rate 4.4% among 390,000; Potency, µM (doses to about 114 µM), for inactives: at the highest dose activity change, negative = inhibition, hits mostly inhibitors; Lysine-specific demethylase 4A (Homo sapiens), O75164; further: on the % scale 0 is the no-effect control and ±100 the full control effect; nearly all actives have a fitted effect of over 50% in size
# Target sequence (O75164 whole entry, looked up, the tested form may be a part): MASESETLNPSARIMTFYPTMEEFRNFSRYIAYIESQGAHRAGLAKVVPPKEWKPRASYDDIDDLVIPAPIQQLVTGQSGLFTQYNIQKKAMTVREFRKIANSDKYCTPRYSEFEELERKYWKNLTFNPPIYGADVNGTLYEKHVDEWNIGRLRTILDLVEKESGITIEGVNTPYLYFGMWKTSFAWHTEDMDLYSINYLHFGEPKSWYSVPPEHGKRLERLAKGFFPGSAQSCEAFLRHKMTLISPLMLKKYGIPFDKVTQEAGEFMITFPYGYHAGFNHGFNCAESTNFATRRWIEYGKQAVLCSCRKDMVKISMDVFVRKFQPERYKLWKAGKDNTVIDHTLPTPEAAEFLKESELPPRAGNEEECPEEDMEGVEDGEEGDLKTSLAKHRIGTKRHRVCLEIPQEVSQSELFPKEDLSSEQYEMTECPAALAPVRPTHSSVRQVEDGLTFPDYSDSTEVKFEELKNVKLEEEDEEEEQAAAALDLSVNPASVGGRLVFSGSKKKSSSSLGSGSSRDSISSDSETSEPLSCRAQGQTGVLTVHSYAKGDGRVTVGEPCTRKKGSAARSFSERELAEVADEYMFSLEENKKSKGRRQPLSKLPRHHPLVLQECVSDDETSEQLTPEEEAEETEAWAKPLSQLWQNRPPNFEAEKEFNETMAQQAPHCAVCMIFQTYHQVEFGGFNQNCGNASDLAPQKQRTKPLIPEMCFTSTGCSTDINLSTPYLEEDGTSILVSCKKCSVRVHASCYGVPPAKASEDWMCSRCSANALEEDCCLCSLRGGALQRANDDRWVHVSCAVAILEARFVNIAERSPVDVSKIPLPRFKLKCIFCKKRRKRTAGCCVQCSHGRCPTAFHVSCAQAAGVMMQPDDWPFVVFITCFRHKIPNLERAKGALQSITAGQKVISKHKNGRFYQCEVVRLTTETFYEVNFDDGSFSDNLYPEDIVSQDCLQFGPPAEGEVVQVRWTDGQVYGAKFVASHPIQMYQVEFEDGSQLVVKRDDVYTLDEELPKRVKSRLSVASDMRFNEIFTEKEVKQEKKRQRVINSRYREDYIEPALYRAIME
# Sfp inh: qHTS Assay for Inhibitors of Bacillus subtilis Sfp phosphopantetheinyl transferase (PPTase); 4'-phosphopantetheinyl transferase ffp (Bacillus subtilis), Q9F4F7; hit rate 3.5% among 310,000; Biochemical Sfp PPTase activity, qHTS; Potency, µM, inactives show largest response in the series, negative = inhibition, actives largely listed as inhibitors;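 further: the enzyme is Sfp with the accession as filed and its product quenches rhodamine fluorescence; 0% = enzyme reaction without inhibitor and -100% = no enzyme wells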
#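 Sfp 15 nM + cpd, 15 min RT; start w/ rhodamine-CoA 5 uM, BHQ-2-YbbR 12.5 uM (final); 50 mM Hepes pH 7.6, 10 mM MgCl2, 0.01% NP-40, 0.01% BSA; read 525/598 nm at 0 and 30 min.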
# L3MBTL1 block: qHTS Assay for the Inhibitors of L3MBTL1. Potency, µM (top dose mostly 57.1 µM), without a hit: at the top dose activity, negative = inhibition, most hits filed as inhibitors. Lethal(3)malignant brain tumor-like protein 1 (Homo sapiens), Q9Y468. AlphaScreen L3MBTL1–H3K9me1 peptide binding. AID 485360, 2010. hit rate 0.66% among 230,000; further: on the % scale 0 is the no-effect control and ±100 the full control effect; nearly all actives have a fitted effect of over 60% in size
#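 First, the protein-peptide complex forms for 30 min at room temperature (L3MBTL1 50 nM, biotinylated H3K9me1 peptide 75 nM). Next, compounds are pin-transferred and incubated 30 min. Finally, AlphaScreen beads are added and read after 30 min.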
# The depositor's hits bear a star; ? = inconclusive; / = no result shown; ! = not active in a repeat; [ ] = dose if it differs, or a comment. The call rests on the fitted dose curve; in most records, active means well fitted curve in the direction sought with a large enough effect; inconclusive means small, poorly fitted or top-dose-only effect, or another doubt; inactive means no such curve, though single readings can be large; an effect the other way counts as inactive or inconclusive. Potency means the concentration at half of the fitted maximal effect.
SMILES,BAZ2B block,HP1b binding inh,G9a block,JMJD2A Tudor inh,Sfp inh,L3MBTL1 block
O=C(c1cnn2c1NC(c1ccc(Br)cc1)CC2C(F)(F)F)N1CCN(C23CC4CC(CC(C4)C2)C3)CC1 (stereo not given),-30%,10%,28µM*,-19%,11%,-7%
Cc1oc(=O)c(NC(=O)c2ccccc2)cc1C(=O)c1ccccc1,-6%,23%,/,-25%,16µM*,1%
Cc1ccc2nc(Cl)c3cc(C(=O)N(CCN(C)C)Cc4ccco4)sc3c2c1,/,?,50µM*,45µM*,-10%,/
CCN1CCN(CC(=O)Nc2ccc(N(C)C)cc2)CC1,?,-4%,?,7.1µM*,13%,-3%
COc1ccccc1CNC(=O)CSc1ccc(-c2ccccn2)nn1,8.9µM*,23%,8%,32µM*,-6%,/
O=C1NC(=S)S/C1=C\c1cc(Cl)cc(Cl)c1O,/,45µM*,/,40µM*,/,/
COc1ccc2c(c1)CC/C(=C/c1ccco1)C2=O,35µM*,?,?,-34%,-4%,-23%
O=C(Cc1ccc(S(=O)(=O)N2CCOCC2)s1)NCC(=O)Nc1ccccc1Br,-30%,37%,2%[0.501 µM],-3%,/,0%
COc1cc(/C=N\Nc2nc3ccccc3[nH]2)cc(OC)c1OC,?,14%,/,-9%[57.1 µM],9%,-11%
CCCCC(=O)NC(=S)Nc1cc(C(=O)O)ccc1OC,-23%,30%,1%,-5%,10%,6%
Cc1cc(F)ccc1S(=O)(=O)Nc1cc2c(C(=O)O)c(C)oc2c2ccccc12,-18%,-11%,-40%[59 µM],?,/,/
CCc1nn2c(=O)cc(COc3ccc(/C=C4\C(=N)N5N=C(C)SC5=NC4=O)cc3)nc2s1,50µM*,15%,-13%[59 µM],56µM*,4%,/
CC1(C)Cc2c(c(N3CCCCC3)[nH]c(=S)c2C#N)CS1,5%,27%,2%[59 µM],-18%,2%,-12%
Cc1cccc(-n2c(-c3ccccc3)cn3c4c(=O)[nH]c(=O)n(C)c4nc23)c1,32%,63%,34%[59 µM],-23%,/,/
COc1ccc(Nc2nc3ccccc3nc2NS(=O)(=O)c2ccc(Cl)cc2)cc1OC,?,-4%,-5%[59 µM],-26%,/,/
COc1cc(NC(=O)c2nc3cc(C)c(C)cc3n(C)c2=O)cc(OC)c1OC,3%,44%,14%[59 µM],4%,/,/
COc1ccccc1CNC(=O)CSc1ccc(C(=O)Nc2ccccc2OC)cc1[N+](=O)[O-],?,13%,10%,-10%,50µM*,8%
O=C(O)c1ccc(NC(=S)NC(=O)c2cccc(COc3ccccc3)c2)cc1,-38%,-1%,28µM*,-24%,50µM*,-17%
O=C(COC(=O)c1c[nH]c(=O)[nH]c1=O)Nc1ccccc1,-28%,43%,-1%,10%,25%,0%
COc1ccc(Br)cc1/C=N/n1c(COc2ccccc2)n[nH]c1=S,1%,12%,45µM*,-9%,2%,/
CCOc1ccc(NC(=O)C(Cc2ccccc2)N2C(=O)c3cccc4cccc(c34)C2=O)cc1 (stereo not given),1%,21%,?,-17%,10%,4%
CN(C)Cc1ccccc1Sc1cccc2ccccc12,?,-10%,?,-32%,-71%,-18%
COc1ccccc1C(=O)CSc1n[nH]c(N)n1,-6%,43%,?,-27%,89µM*,6%
O=C(c1ccc2c(c1)N(Cc1ccc(Cl)cc1)C(=O)c1ccccc1S2=O)N1CCOCC1 (stereo not given),-17%,21%,-34%[59 µM],-16%,/,/
Cc1ccc(S(=O)(=O)Nc2cc3c(C(=O)O)c(C)oc3c3ccccc23)c(C)c1,50µM*,?,50µM*,?,12%,/
SMILES,BAZ2B block,HP1b binding inh,G9a block,JMJD2A Tudor inh,Sfp inh,L3MBTL1 block
COc1ccc(-c2csc(Nc3ccc(S(=O)(=O)Nc4cc(C)on4)cc3)n2)cc1C,50µM*,-15%,40µM*,?,-27%,?
O=C(c1ccco1)N1CCC2(CC1)CN(C(c1ccccc1)c1ccccc1)C2,/,/,-1%[12.7 µM],/,-2%,/
COc1ccc(/C=C/C(=O)OCC(=O)NCc2ccco2)cc1OC,?,-5%,23%[59 µM],-26%,19%,?
Cc1cc(NC(=O)CSc2nnnn2-c2ccc(C)c(Cl)c2)no1,7%,23%,45µM*,-7%,-2%,/
Cc1cc(C)n(-c2ccc3nnc(C)n3n2)n1,-11%,33%,4%,5%,28%,6%
Cc1ccc(S(=O)(=O)N(C)/N=C/c2ccc(N(C)C)cc2)cc1,25µM*,40µM*,18µM*,22µM*,1%,/
Cc1cc(C(=O)COC(=O)C2=NNC(=O)CC2)c(C)n1-c1ccc(OC(F)F)cc1,-7%,-14%,50µM*,?,-20%,/
CCOC(=O)C(C(=O)OCC)C(C)(C)/C(C)=N\Nc1ccc([N+](=O)[O-])cc1[N+](=O)[O-],10µM*,35µM*,?,32µM*,-16%,?
Cc1cc(C=C2C(=O)c3ccccc3C2=O)c(C)n1C,-24%,-3%,40µM*,-31%,-6%,-1%
COc1ccc(NC(=O)COc2ccc(C)c(C)c2)cc1S(=O)(=O)N1CCCCC1,2%,31%,56µM*,-12%,/,-7%
CC(=O)C1=C(S(=O)(=O)c2ccc(C)cc2)CS(=O)(=O)C1,?,14µM*,1.3µM*,22µM*,5.6µM*,4%
CC1(OC(=O)c2cnc3ccccc3n2)C(=O)C=C2C=C3CCCN3C=C2C1=O (stereo not given),/,/,/,/,-6%,/
Cc1ccccc1CNC(=O)C1CCCN(c2nnc(-n3c(C)ccc3C)s2)C1 (stereo not given),-8%,35%,4%[59 µM],-31%,/,/
COc1cc(C2C(C#N)=C(N)Oc3c2c(-c2ccccc2)nn3-c2ccccc2)cc(OC)c1OC (stereo not given),45µM*,-2%,?,?,19%,-16%
c1ccc(-c2cc3ccccc3[nH]2)cc1,-5%,26%,/,-9%,2%,/
